# Only some compounds are listed: those with a hit (about 11% of all), similar ones and a draw of the others.
# HTT aggregate – reduces HttQ103-GFP aggregates in PC12 cells; PC12 HttQ103-GFP aggregates, Acumen cytometry, 40 h; Potency, µM (top dose mostly 46.1 µM), inactives show at the highest dose activity change, negative = inhibition, actives largely listed as inhibitors; 220,000 tested, 1.1% active; AID 1688; further: potency means the concentration at half of the fitted maximal effect; on the % scale 0 is the no-effect control and ±100 the full control effect; nearly all actives have a fitted effect of over 60% in size
#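 PC12 cells with ecdysone-inducible HTT exon1 Q103-GFP, induced by 100 nM tebufenozide, given compounds in a concentration series. GFP aggregates (1–25 um, 6 SD above background) counted in lysates by laser-scanning cytometry, 488 nm excitation.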
# HTT cytoprotect – protects HTT-Q103 PC12 cells, measured by ATP | PC12 HTT-Q103 induced, cytoprotection, ATP luminescence, 40 h | Potency, µM (doses to about 56.4 µM), inactives show cytoprotection (ATP increase), most hits filed as activators | 230,000 tested, 0.14% active; further: potency means the concentration at half of the fitted maximal effect; % of control where 0% means no effect; nearly all actives have a fitted effect of over 45% in size
#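 Compounds added alongside 100 nM tebufenozide, which induces toxic Q103 huntingtin exon 1-GFP in stable PC12 cells; surviving cells quantified by luminescent ATP measurement. Medium: phenol red-free DMEM, 5% equine and 5% calf serum.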
# PNC assembly inh – perinucleolar compartment assembly inhibition | PC3M PTB-GFP, PNC prevalence imaging, 16 h; stronger effect = lower value | activity change (PNC), negative = inhibition, % at 10 µM | 140,000 tested, 3.1% active | AID 2417;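 active means readout at or below -70, meaning at least 70% loss of cells showing the perinucleolar compartment, a nuclear body marking cancer cells; inconclusive means readout between -30 and a set limit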;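 further: plate controls were DMSO wells for no effect and camptothecin positive control wells for full effect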
#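 PC3M cells stably expressing PTB-GFP, 750–1000 cells/well, treated 16 h at 37 °C with compound (23 nl of library stock), in duplicate. After paraformaldehyde fixation and Hoechst stain, imaged at 20x; PNC prevalence scored by image analysis.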
# RGS12 GoLoco inh – inhibitors of human Gai1-RGS12 GoLoco interaction (red fluorophore). Potency, µM (doses to about 61.6 µM), for inactives: at the top dose activity, negative = inhibition, actives largely listed as inhibitors. P63096. 230,000 tested, 0.44% active. AID 880. Gai1:RGS12 GoLoco peptide FP, rhodamine, 10 min; active means well fitted inhibition curve with a large enough effect, not every such curve was filed as active; inactive means no such curve, though single readings can be large or run the other way; further: potency means the concentration at half of the fitted maximal effect; on the % scale 0 is the no-effect control and ±100 the full control effect; nearly all actives have a fitted effect of over 30% in size
# HPGD block – blocks human HPGD enzyme activity | AID 894 | P15428 | Potency, µM, for inactives: top-dose activity change, negative = inhibition, usual class: inhibitors | 150,000 tested, 4.3% active | purified HPGD, NADH fluorescence kinetic, PGE2 substrate; active means well fitted inhibition curve with a large enough effect, not every such curve was filed as active; inconclusive means small, poorly fitted or top-dose-only effect, or another doubt; inactive means no such curve, though single readings can be large or run the other way; further: potency means the concentration at half of the fitted maximal effect; on the % scale 0 is the no-effect control and ±100 the full control effect
#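 20 nM HPGD preincubated 15 min at room temperature with compound in 50 mM Tris-HCl pH 8, 0.01% Tween 20. Started with 1 mM NAD+ and 30 uM prostaglandin E2; NADH fluorescence (360/450 nm) read 5 times over 30-s intervals, last minus first.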
# ALDH1A1 block – inhibitors of human aldehyde dehydrogenase 1A1. Potency, µM (doses to about 75.3 µM), for inactives: top-dose activity, negative = inhibition, usual class: inhibitors. Purified ALDH1A1, NADH fluorescence, propionaldehyde substrate. AID 1030. 220,000 tested, 7.3% active. P00352; active means well fitted inhibition curve with a large enough effect, not every such curve was filed as active; inconclusive means small, poorly fitted or top-dose-only effect, or another doubt; inactive means no such curve, though single readings can be large or run the other way;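 further: potency means the concentration at half of the fitted maximal effect; plate controls were no enzyme wells and a reference inhibitor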
# Target sequence (P00352 whole entry, looked up): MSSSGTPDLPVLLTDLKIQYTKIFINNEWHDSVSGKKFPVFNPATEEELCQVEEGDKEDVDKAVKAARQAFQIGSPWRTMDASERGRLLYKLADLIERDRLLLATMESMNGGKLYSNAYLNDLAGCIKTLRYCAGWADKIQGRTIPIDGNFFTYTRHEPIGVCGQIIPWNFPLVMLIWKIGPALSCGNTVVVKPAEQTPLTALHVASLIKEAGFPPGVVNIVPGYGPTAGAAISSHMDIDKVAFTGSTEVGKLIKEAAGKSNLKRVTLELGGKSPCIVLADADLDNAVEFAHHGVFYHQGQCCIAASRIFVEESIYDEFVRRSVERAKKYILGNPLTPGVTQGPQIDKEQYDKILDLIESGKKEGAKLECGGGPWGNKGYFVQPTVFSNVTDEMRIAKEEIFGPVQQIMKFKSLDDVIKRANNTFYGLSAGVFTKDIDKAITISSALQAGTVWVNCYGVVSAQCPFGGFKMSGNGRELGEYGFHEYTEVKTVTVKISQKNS
# The depositor's hits bear a star; ? = inconclusive; nt = no result shown; [ ] = remark or other dose. Unless noted, the call rests on the fitted dose curve; in most records, active means well fitted curve in the direction sought with a large enough effect; inconclusive means small, poorly fitted or top-dose-only effect, or another doubt; inactive means no such curve, though single readings can be large; an effect the other way counts as inactive or inconclusive.
SMILES,HTT aggregate,HTT cytoprotect,PNC assembly inh,RGS12 GoLoco inh,HPGD block,ALDH1A1 block
Nc1nc(NCC2CCCO2)nc(NCC2CCCO2)c1[N+](=O)[O-] (stereo not given),0%,?,64,16%,-5%,?
O=C1CCCc2nc(N3CCN(Cc4ccccc4)CC3)ncc21,11µM*,-22%,?,5%,-18%,-4%
COc1ccc(CCN2C(=O)CC(NCCc3ccc(S(N)(=O)=O)cc3)C2=O)cc1OC (stereo not given),-1%,-13%,-21,-1%,-2%,10µM*
Cc1cc(-c2cc(C)c(O)c(C(C)(C)C)c2)cc(C(C)(C)C)c1O,nt,8%[10 µM],nt,1%[14.2 µM],-6%,10%[13.5 µM]
COc1ccc(C(=O)NNc2ccccc2)cc1,24%,5%[10 µM],18,-6%,-18%,28µM*
CCOC(=O)CNc1c(-c2ccc(O)cc2)nc2ccc(Cl)cn12,5%,-17%,4,4%,-30%,7.1µM*
Cn1ccnc1SCC(=O)c1ccc([N+](=O)[O-])cc1,10%,6%,nt,7%,nt,?
CO[C@H]1COC(=O)C/C=C\[C@H](C)[C@H](OC)COC(=O)[C@@H](C)NC(=O)C/C=C\[C@@H]1C,nt,-3%[10 µM],nt,nt,nt,-2%[13.5 µM]
Cc1c(C(=O)O)cccc1-n1c(C)cc(C=O)c1C,4%,24%[10 µM],nt,8%,nt,22µM*
Cc1cc(C2=NNC(=NC3CC3)SC2)c(C)n1-c1ccccc1,21%,-43%[10 µM],-7,3%,-13%,3.5µM*
COC(=O)CC1=NN(c2ccccc2)C(=O)/C1=C\c1ccc(OC)cc1,7%,-24%[10 µM],19,-6%,14µM*,?
CCC(C)[C@H](NC(=O)Nc1cccc(OC)c1)C(=O)OC (stereo not given in full),-9%,-29%[0.074 µM],33,4%,-12%,0%
COC(=O)c1cc(=O)n(Cc2ccco2)c(=Nc2ccc(F)c(Cl)c2)s1,?,-16%,16,-12%,-10%,3.5µM*
CC(C)NC(=O)CSc1nc2ccccc2n1CC(=O)N(C(C)C)C(C)C,-8%,-48%,nt,-9%,nt,6%
Cc1ccc2nc(C)c(C(=O)NN=C3CCCCCC3)n2c1,5%[9.22 µM],6%[10 µM],nt,12%,nt,7.9µM*
Cc1nn(-c2ccccc2)c2c1C(c1ccc([N+](=O)[O-])cc1)N1C(=N2)C(=O)Nc2ccccc21 (stereo not given),13µM*,-19%[10 µM],-10,11%,-24%,-7%
Cc1ccc(C(=O)/C=C\C(=O)c2ccc(C)cc2)cc1,?,7%[10 µM],-10,-3%,2.2µM*,7.1µM*
O=C(c1cc2c(s1)CCCCC2)N1CCN(c2ncccn2)CC1,-18%,-15%,37,-2%,-12%,14µM*
Cc1ccc(C)c(Cc2c(C)nc3c(C(=O)NCc4ccc5c(c4)OCO5)cnn3c2C)c1,-1%[9.22 µM],10%[10 µM],-92*,13%,?,?
CCN(CC)S(=O)(=O)c1cccc(C(=O)N/N=C/c2ccccc2OCC(=O)O)c1,4%,-3%[10 µM],nt,0%,nt,-10%
Cc1cc(Nc2ccccc2Br)n2nc(C)nc2n1,-3%,-12%,16,-1%,?,3%
COC(=O)C1=C(Cn2cnc3ccccc32)NC(=O)NC1c1cc(C)ccc1C (stereo not given),0%,13%,-103*,3%,-14%,4%
Oc1nc(Nc2cccc(Cl)c2)sc1/C=C1\C=Nc2ccccc21,8.9µM*,7%[10 µM],-15,nt,nt,-1%
CCN(CC)c1ccc(-n2c(C)c(C(C)=O)c(C(C)=O)c2C)cc1,22µM*,-8%[0.074 µM],0,-11%,-5%,?
COc1cccc2cc(C(=O)OCC(=O)NCc3ccc4c(c3)OCO4)c(=O)oc12,5%[9.22 µM],13%[10 µM],nt,6%,nt,-7%

# High-throughput results from PubChem BioAssay.
